# Source: PubChem BioAssay (several laboratories)
# Shown are actives, neighbours in structure and some others; about 1.4% of the full set was active somewhere.
# MazEF act – MazEF (E. coli) toxin RNase activation | P0AE70 | FAM/BHQ RNA-DNA oligo cleavage fluorescence, 5 h | activation, % at 20 µM | actives 0.32% (n = 350,000) | AID 504720; in the data active = activation above about 50%
# Target sequence (P0AE70 whole entry, looked up): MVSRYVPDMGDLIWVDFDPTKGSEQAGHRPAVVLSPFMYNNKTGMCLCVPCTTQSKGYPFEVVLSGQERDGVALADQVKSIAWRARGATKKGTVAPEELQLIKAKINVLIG
# CCHFV vOTU inh – CCHFV vOTU protease inhibition; Pep-AMC fluorescence; inhibition, % at 11.5 µM; actives 0.55% (n = 370,000); in the data active = inhibition above about 30%
# DUSP3 inh – blocks human VHR1 dual specificity phosphatase; P51452; actives 0.52% (n = 290,000); recombinant VHR phosphatase, pNPP absorbance; inhibition, % at 13.3 µM; in the data active = inhibition above about 50%
# Target sequence (P51452 whole entry, looked up): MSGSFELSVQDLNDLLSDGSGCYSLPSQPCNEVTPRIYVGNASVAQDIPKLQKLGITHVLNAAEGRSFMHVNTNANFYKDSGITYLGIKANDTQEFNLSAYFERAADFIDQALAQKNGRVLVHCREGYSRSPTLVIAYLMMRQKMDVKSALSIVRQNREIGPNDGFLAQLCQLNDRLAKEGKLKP
# BJeLR viability – BJeLR cell viability loss. BJeLR (HRASV12) viability, CellTiter-Glo ATP luminescence, 48 h. AID 1554. actives 0.17% (n = 300,000). inhibition, % (test concentration not listed); in the data active = inhibition above about 50%
# SARS 3CLpro inh – SARS-CoV 3CLpro protease inhibition | P0C6X7 | recombinant SARS-CoV 3CLpro, quenched FRET peptide cleavage | inhibition, % at 6 µM | actives 0.14% (n = 290,000) | AID 1706; in the data active = inhibition above about 12%
# Numbers stand for hits; 0 = inactive; - = no result given.
SMILES,MazEF act,CCHFV vOTU inh,DUSP3 inh,BJeLR viability,SARS 3CLpro inh
CC[C@]12c3[nH]c4ccc(Cl)cc4c3CCN1C(=O)[C@@H](CC(=O)NCCCN(C)C)C[C@@H]2C(=O)N1CCN(C(=O)C2CC2)CC1,0,0,-,-,-
COC(=O)[C@]12C[C@H](CC(=O)NCc3ccc(OC)c(OC)c3)C(=O)N(CCc3ccc(OC)c(OC)c3)C1=C[C@H](C1CCCC1)O[C@@H]2C,-,0,-,-,-
O=C(NCCc1ccccc1)C1CCCN1C(=O)Nc1ccccc1 (stereo not drawn),0,0,0,0,0
CC(=O)c1ccc(NC(=O)c2ccn(C(=O)OCC(C)C)n2)cc1,0,0,0,0,0
CN(CCC#N)C(=O)CSc1nnc(-c2ccco2)n1N,0,0,51,0,0
CCCCC[C@@H](C)N1C[C@@H](COCc2ccccc2)Oc2cc(N3CCC[C@H]3C(N)=O)ccc2S1(=O)=O,-,0,-,-,-
COC(=O)[C@]12C[C@H](CC(=O)NCc3ccccc3)C(=O)N(Cc3ccco3)C1=C[C@H](COCc1ccccc1)O[C@@H]2C,-,0,-,-,-
O=C(COc1ccc([N+](=O)[O-])cc1)Nc1ccc(C(=O)NCc2cccnc2)cc1,0,0,0,63,0
Cn1c(=O)c2c(O)cc(=O)n(-c3ccccc3)c2n(C)c1=O,0,0,51,0,0
CCCCOc1ccc(OCCCC)c2c1NC1(N2)C(=O)N(C(C)=O)c2ccccc21,105,0,0,0,0
Cc1cccc(Nc2nc(Cl)ncc2F)c1C,0,0,60,0,0
O=c1c(C(c2ccc(Cl)cc2)c2c(O)nc3n(c2=O)CCS3)c(O)nc2n1CCS2,0,0,0,0,0
COc1ccc(-n2c(SCC(=O)Nc3ccccc3-c3ccccc3)nnc2-c2ccco2)cc1,-,0,-,-,-
O=C(NCCO)c1cccc(-c2cnc3c(Nc4cccc(OC(F)(F)C(F)F)c4)nccn23)c1,-,0,-,-,-
N#C/C(=C\c1ccco1)c1nc2ccccc2s1,54,0,0,0,0
O=C(COC(=O)c1cc(-c2cccc3ccccc23)nc2ccccc12)NC1CCS(=O)(=O)C1 (stereo not drawn),292,0,0,0,0
O=C(CCc1nc(-c2ccccc2F)no1)NCCc1ccccc1F,-,0,-,-,-
COC(=O)[C@]12C[C@H](CC(=O)NCc3ccccc3)C(=O)N(Cc3ccc(Cl)cc3Cl)C1=C[C@H](C1CCCC1)O[C@@H]2C,-,0,-,-,-
CCN1C(=O)C(=Cc2cc(C)n(C3CC3)c2C)C(=O)N(CC)C1=S,677,0,0,0,0
CC[C@]12c3[nH]c4cc(-c5ccco5)ccc4c3CCN1C(=O)[C@@H](CC(=O)NCCCN(C)C)C[C@@H]2C(=O)N1CCN(C(=O)c2ccco2)CC1,53,0,-,-,-
Cc1ccccc1Cn1cc(CN2[C@@H](Cc3ccccc3)COc3cc(Br)ccc3S2(=O)=O)nn1,-,0,-,-,-
COc1ccc(N2CCN(CCCNC(=O)CCc3cccc(F)c3)CC2)cc1,-,0,-,-,-
Cc1ccc(-c2cc(-c3ccc(C)cc3)[n+](-c3ccc(C(=O)[O-])cc3)c(-c3ccc(C)cc3)c2)cc1,0,0,-,78,-
CCN(CC)C(=O)[C@H]1CC(CC(=O)NCc2cccc(C(F)(F)F)c2)C(=O)N2CCc3c([nH]c4ccccc34)[C@]12C (stereo partly drawn),0,0,-,-,-
COC(=O)C1=C(C)N=c2s/c(=C/c3ccoc3)c(=O)n2C1c1ccccc1 (stereo not drawn),88,-,0,0,0
SMILES,MazEF act,CCHFV vOTU inh,DUSP3 inh,BJeLR viability,SARS 3CLpro inh
CCC(C)NC(=O)c1ccc2c(c1)S(=O)(=O)c1ccccc1C2=O (stereo not drawn),0,0,56,0,0
COc1cc(NC(=O)c2ccccc2)c(OC)cc1NC(=O)Cc1ccc(Br)cc1,55,0,0,0,0
COc1cccc2c1[C@H](/C=C/c1ccccc1)[C@@H]([C@H](O)CO)OC2,-,0,-,-,-
COc1ccc(-n2c(SCC(=O)N3CCCC3)nnc2-c2ccncc2)cc1,-,0,-,-,-
CCN(CC)CCN(Cc1cc2cc3c(cc2[nH]c1=O)OCO3)C(=S)NCCCN(C)C,0,0,52,0,0
CCOc1ccc(-c2c(C)n(-c3ccc(OCC)cc3)c3[n+]2CCCCC3)cc1,0,0,0,70,0
Clc1ccc(/C=C/c2nc3ccccc3[nH]2)cc1,67,0,0,0,0
Cc1[nH]n(-c2ccccc2)c(=O)c1/C=N/N1C(=O)c2ccc3c4c(ccc(c24)C1=O)CC3,0,0,51,0,0
Cc1ccc(NC(=O)c2sc(Cl)nc2-c2ccccc2)cc1C,67,0,0,0,0
CCOC(=O)c1c(S(=O)(=O)NCCCc2ccco2)c(C)n(C)c1C,0,0,51,0,0
